Rows were chosen to be rich in hits. Some 3.4% of all compounds tested hit in one or more screens of this group.
Bim-Mcl-1: inhibitors of Bim peptide binding to Mcl-1, primary screen, biochemical, bead-based flow cytometry, multiplex | inhibition, % at 10 µM | Induced myeloid leukemia cell differentiation protein Mcl-1 (Homo sapiens), Q07820 | AID 1009, 2008 | 190,000 tested, 0.1% active | Bim peptide-Mcl-1 binding; in the data active means inhibition above about 40%;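 further: 0% = no compound tracer wells and 100% = peptide blocker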
Target sequence (Q07820 whole entry, looked up): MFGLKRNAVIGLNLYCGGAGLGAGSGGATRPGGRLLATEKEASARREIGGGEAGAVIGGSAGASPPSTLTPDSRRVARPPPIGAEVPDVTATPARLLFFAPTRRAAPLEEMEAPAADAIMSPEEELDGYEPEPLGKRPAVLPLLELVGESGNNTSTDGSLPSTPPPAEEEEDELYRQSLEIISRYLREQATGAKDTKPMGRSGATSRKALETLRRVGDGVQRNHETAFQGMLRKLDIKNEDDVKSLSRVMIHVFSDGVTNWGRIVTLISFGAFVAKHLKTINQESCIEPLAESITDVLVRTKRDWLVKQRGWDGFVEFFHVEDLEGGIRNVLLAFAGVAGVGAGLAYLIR
14-3-3 Bad PPI: inhibitors of 14-3-3 zeta/Bad binding, primary screen, biochemical, TR-FRET, bovine 14-3-3 zeta; AID 781, 2007; 220,000 tested, 0.71% active; 14-3-3 protein zeta/delta (Bos taurus), P63103; TR-FRET 14-3-3zeta/Dy647-pBad peptide displacement, 1 h; inhibition, % at 21.7 µM;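 active means inhibition above about 70%, limit read from the data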;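 further: 0% = full 14-3-3 plus peptide FRET controls and 100% = background without 14-3-3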
NCF1 inh: p47phox/p22phox peptide binding inhibitors, primary screen, biochemical, uHTS, NADPH oxidase regulatory subunit; fluorescence polarization, 2 h; AID 1274, 2008; Neutrophil cytosol factor 1 (Homo sapiens), P14598; inhibition, % at 24.7 µM; 220,000 tested, 0.53% active;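 active means inhibition above about 30%, limit read from the data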;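 further: 0% = p47phox with labelled peptide and 100% = labelled peptide alone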
Calpain2 inh: inhibitors of pig calpain II, primary screen, biochemical, fluorogenic peptide substrate, 1536-well. AID 1236, 2008. 220,000 tested, 0.37% active. purified calpain II, 30 min. inhibition, % at 16 µM;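 active means inhibition above about 50%, limit read from the data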
Mcl1 Bid PPI: Mcl-1/Bid binding inhibitors, primary screen, biochemical, TR-FRET, 1536-well | TR-FRET Mcl-1/Bid-Dy647 peptide binding | 220,000 tested, 0.97% active | Induced myeloid leukemia cell differentiation protein Mcl-1 (Homo sapiens), Q07820 | inhibition, % at 21.7 µM;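 active means compounds that cut the binding signal by more than half at the single screening dose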;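 further: His-tagged Mcl-1 with europium anti-His antibody binding Bid BH3 peptide; 0% = Mcl-1 plus peptide wells and 100% = peptide-only wells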
Mcl1-Noxa inh: Mcl-1/Noxa binding inhibitors, primary screen, biochemical, TR-FRET, 1536-well; Induced myeloid leukemia cell differentiation protein Mcl-1 (Homo sapiens), Q07820; 220,000 tested, 1.5% active; inhibition, % at 21.7 µM; TR-FRET Mcl-1/Noxa peptide binding, 2 h;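 active means compounds that cut the protein-peptide binding signal by more than 50% relative to plate controls in a single-dose test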;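 further: His-tagged Mcl-1 with rhodamine Noxa BH3 peptide and terbium anti-His antibody; 0% = Mcl-1 plus Noxa peptide wells and 100% = peptide-only wells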
* = called active by the depositor; . = not tested or not shown; [ ] = another dose, or the depositor's remark.

SMILES	Bim-Mcl-1	14-3-3 Bad PPI	NCF1 inh	Calpain2 inh	Mcl1 Bid PPI	Mcl1-Noxa inh
CC(C)(C)[C@H]1C=C(C(=O)NC2CC2)O[C@@H](OCc2ccc(CO)cc2)C1	1	2	-7	1	-8	-13
O=C(Cn1nc(-c2ccc3c(c2)OCCO3)ccc1=O)Nc1cccc(NC(=O)c2ccccn2)c1	-2	41	-23	62*	25	-28
CC(C)(C)Nc1nc2nonc2nc1NC(C)(C)C	0	4	-1	11	-1	9
CCOc1cc(/C=C2\SC(=O)N=C2N)ccc1O	8	-11	-36	2	-49	52*
COCC(=O)NNC(=S)Nc1cccc(C)c1C	0	-12	-11	9	-11	14
CCCN1C(=O)C2(SC(NC(C)=O)=NN2C(C)=O)c2cc(C)ccc21 (stereo unspecified)	-2	2	-22	-32	-19	4
Cc1nc(N2CCN(C)CC2)[nH]c(=O)c1Cc1cccc2ccccc12	0	2	-13	-13	-28	-6
COc1ccc(Cn2c(SCc3cc(C)ccc3C)nc3cc(OC)c(OC)cc3c2=N)cc1	-6	-2	66*	-16	5	19
Cc1ccc(NC(=O)Cn2c(=S)[nH]c3ccccc32)cc1	-5	-12	-14	-8	-34	36
O=C1C2CC=C(Cl)CC2C(=O)N1CCCCCCN1C(=O)C2CC=C(Cl)CC2C1=O (stereo unspecified)	1	11	-28	-199	-27	55*
O=C(Nc1nc2ccc([N+](=O)[O-])cc2s1)c1c(F)cccc1F	-4	-2	0	-11	-3	12
C#CCOCCOCCOCCNc1nc(N2CCN(C(=O)[C@H](CCCCN)n3cc([C@@H](N)C(C)CC)nn3)CC2)nc(N2CCN(C(=O)[C@H](CCCCN)n3cc([C@@H](N)CO)nn3)CC2)n1 (stereo partly specified)	0	65	.	22	88*	35
O=C(COC(=O)c1c(F)cccc1F)Nc1ccc2[nH]c(=O)[nH]c2c1	4	-1	-9	-65	-33	72*
Nc1nc(SCC(=O)c2c(N)n(Cc3ccccc3)c(=O)[nH]c2=O)n[nH]1	.	-3	-17	0	-23	14
O=C(CS(=O)(=O)Cc1ccccc1)Nc1nc2ccccc2s1	-1	-4	56*	7	-21	7
CCc1ccc(NC(=O)CCNS(=O)(=O)c2cccc3nsnc23)cc1	-4	13	-10	28	8	3
COc1cc(CN2CCC(C(=O)N3CCN(c4ccccc4F)CC3)CC2)cc(OC)c1O	0	54	-4	-15	51*	29
CC(=O)N(C)c1ccc(NC(=O)Nc2ccc(C)cc2)cc1	0	-14	-6	51*	-16	7
Cc1scc(C(=O)NNC(=O)CCC(=O)O)c1C	0	-8	2	-11	-5	11
FC(F)(F)c1ccc2c(c1)NCC1CCCN21 (stereo unspecified)	0	-6	51*	-29	-11	35
COc1ccc(N=C2S/C(=C\c3ccc(N4CCOCC4)o3)C(=O)N2CCc2c[nH]c3ccccc23)cc1	-52	-5	-70	-21	-2	1
CCn1c(=N)c(S(=O)(=O)c2ccc(C)cc2)cc2c(=O)n3ccccc3nc21	5	-1	20	-309	-6	-3
N#Cc1c(NC(=O)CSc2ncnc3sccc23)oc(-c2ccco2)c1-c1ccco1	3	-1	-74	-161	-35	97*
COC(=O)C1=NN(C(=O)c2ccc(Cl)cc2)C(O)(c2ccccc2)C1 (stereo unspecified)	-4	3	-14	35	-45	3
Nc1nc2n(n1)C(c1ccco1)CC(c1ccccc1)N2 (stereo unspecified)	0	4	46*	-9	-22	-31
COc1ccc(C(=O)n2c(SC)nc3cc4c(cc32)OCCO4)cc1	-1	-8	-12	-18	-6	7
C=CCN1C=C/C(=C\C=C(C#N)C#N)c2ccccc21	5	-10	83*	16	-43	22
Cc1ccc(CN2C(=O)N/C(=C/c3ccc(-c4ccc(C(=O)O)cc4)o3)C2=O)cc1	.	20	-36	27	-58	66*

High-throughput results deposited in PubChem by several laboratories.
